The entries come from a sample that favours hits as a whole.
Marburg entry inh – inhibitors of Marburg virus binding or cell entry | Potency, µM (top dose mostly 37.8 µM), for the others: at the highest dose activity change, negative = inhibition, usual class: inhibitors | Marburg virus pseudotyped entry inhibition, cell reporter | 1.8% of 300,000 active; calls by dose curve; tested in HEK293 cells; further: potency means the concentration at half of the fitted maximal effect; on the % scale 0 is the no-effect control and ±100 the full control effect
Shiga toxin inh – blocks Shiga toxin action in Vero cells. Vero cells, Shiga toxin protein synthesis inhibition reporter. inhibition, % at 38.7 µM. 9.2% of 290,000 active; in the data active means inhibition mostly above about 28%, no sharp cut-off; inactive means mostly below about 43%; further: 0% is about no effect
VACV mCherry inh – vaccinia inhibition (mCherry reporter). Potency, µM (series often up to 36.5 µM), for the others: top-dose activity change, negative = inhibition, actives largely listed as inhibitors. Vaccinia virus mCherry reporter infection, fluorescence. 0.63% of 310,000 active; calls by dose curve; tested in A549 cells; further: potency means the concentration at half of the fitted maximal effect; on the % scale 0 is the no-effect control and ±100 the full control effect; nearly all actives have a fitted effect of over 35% in size
CHX counter – counter-screen for Shiga toxin inhibitors: cycloheximide protein synthesis inhibition; cell reporter, cycloheximide protein synthesis inhibition counterscreen; max response, %; 12% of 300,000 active; AID 2314; in the data active means max response mostly above about 13%, no sharp cut-off; inactive means mostly below about 14%; further: read at 38.3 µM for the half of the compounds with a filed dose; 0% is about no effect
Vaccinia Venus – inhibitors of vaccinia virus (Venus reporter). Vaccinia virus Venus reporter expression, fluorescence. Potency, µM (series often up to 36.5 µM), inactives show top-dose activity change, negative = inhibition, hits mostly inhibitors. 0.46% of 330,000 active. AID 720580; calls by dose curve; tested in A549 cells; further: potency means the concentration at half of the fitted maximal effect; on the % scale 0 is the no-effect control and ±100 the full control effect; nearly all actives have a fitted effect of over 30% in size
LASV entry inh – blocks Lassa virus binding to or entry into cells. Lassa virus pseudotype entry inhibition, cell reporter. Potency, µM (titrated, usually from 37.9 µM), inactives show at the highest dose activity change, negative = inhibition, most hits filed as inhibitors. 1.2% of 300,000 active; calls by dose curve; tested in HEK293 cells; further: potency means the concentration at half of the fitted maximal effect; on the % scale 0 is the no-effect control and ±100 the full control effect; nearly all actives have a fitted effect of over 50% in size
Active calls of the source: *; i = inactive; ? = inconclusive; . = no result shown; [ ] = dose if it differs, or a comment.

SMILES | Marburg entry inh | Shiga toxin inh | VACV mCherry inh | CHX counter | Vaccinia Venus | LASV entry inh
O=C(Nc1ccc2c(c1)OCO2)c1cc(C2CCCCN2C(=O)OCCF)on1 (stereo unspecified) | . | . | -8% | . | 0% | .
c1ccc(Cc2ccc(OCCN3CCOCC3)cc2)cc1 | ? | 55* | i | 21* | -16% | 4%
COc1ccc(COC(=O)NN=C2C[C@@H](O)[C@@H](O)[C@@H]3[C@H]4C(=O)N(Cc5ccc6c(c5)OCO6)C(=O)[C@@H]4CC[C@H]23)cc1 | 4%[14.2 µM] | . | . | . | . | 0.27µM*
C=C(Cl)COc1ccc2c(CCCC)cc(=O)oc2c1 | 9%[46.1 µM] | 64 | . | 25* | -10% | -19%
O=C(CNCCc1ccccc1)Nc1ccc(C(=O)N2CCCCC2)cc1 | 11%[46.1 µM] | 73 | -15% | 28* | -18% | 2%[46.1 µM]
COc1ccc(C(=O)N2CCCc3ccccc32)cc1Br | 5% | -7 | -1% | 1 | -8% | -18%
COc1ccc2oc(=O)c(-c3nc(-c4ccc(C)c(C)c4)cs3)cc2c1 | . | . | 5% | . | 44% | 3%[46.1 µM]
CCOC(=O)N1CCC(NS(=O)(=O)c2cc3c(cc2Cl)NC(=O)CO3)CC1 | -27%[46.1 µM] | -7 | -13% | -3 | ? | 1.8µM*
COc1ccc(C2(C(=O)NCC3Cc4cccc(-c5nc(C)cnc5C)c4O3)CCCC2)cc1 (stereo unspecified) | . | . | -2% | . | 0% | .
CCOc1cnn(-c2cc(Oc3ccc(C)cc3)ncn2)c(=O)c1Cl | 5% | -2 | . | -3 | -13% | -15%
CCC(=O)N1CCC1(C)C(=O)Nc1ccc2nc(C)ccc2c1 (stereo unspecified) | . | . | 28% | . | -7% | .
O=C1/C(=C/c2cccc3ccccc23)CCCc2ccccc21 | -3%[46.1 µM] | 51* | i | 29* | ? | 2%
O=S(=O)(c1ccc(Br)cc1)N1CCOCC1 | . | . | 0% | . | -13% | .
S=C(Nc1ccc2cn[nH]c2c1)Nc1ccccc1Cl | -9% | 51* | -10% | 73* | -9% | ?
CC(=O)n1c2ccccc2c2nc(NC(C)C)sc21 | 0%[46.1 µM] | 22 | -14% | 16* | -8% | 14%
Cc1ccccc1C(=O)Nc1nc(-c2cccnc2)cs1 | . | 28 | . | 20* | . | .
Cc1cccc(CNC(=O)c2ccc(NC(=O)N3CC(C)Sc4ccccc43)cc2)c1 (stereo unspecified) | 2%[46.1 µM] | . | -2% | . | -5% | -3%[46.1 µM]
CCOc1ccc(-c2nc(CS(=O)(=O)CC(=O)NCc3ccc(F)cc3)c(C)o2)cc1 | . | 20* | i | 12* | -13% | .
Cc1cccc(N2CCN(C(=O)Cn3nc(Cc4cccnc4)c4ccccc4c3=O)CC2)c1C | ? | . | -7% | . | -20% | ?
CCn1ccnc1CN(C)Cc1nc(-c2ccccc2)no1 | ? | 55* | -4% | 35* | -7% | 8%[46.1 µM]
CCn1ccc(C(=O)Nc2cccc(Cl)c2)n1 | ? | 106* | i | 36* | -19% | 6%[46.1 µM]
CN1CCN(C(=O)c2cc3ccccc3oc2=O)CC1 | -4%[46.1 µM] | -6 | 1% | 13* | 3% | -1%
Cc1c(C(=O)NCC2(N3CCOCC3)CCCCCC2)cnn1-c1nccc(-c2ccccc2F)n1 | . | . | -6% | . | -13% | .
C/C(=C\c1ccccc1)C(=O)NCCc1ccccc1 | ? | 66* | -10% | 31* | -7% | ?
Cc1ccc(C2=NNC(c3cccc(F)c3)S2)cc1 (stereo unspecified) | . | 3 | -8% | 8 | -7% | .
SMILES | Marburg entry inh | Shiga toxin inh | VACV mCherry inh | CHX counter | Vaccinia Venus | LASV entry inh
CCCCN1/C(=C/c2ccc3ccccc3[n+]2CC)Sc2ccccc21 | 5.6µM* | -9 | -5% | -2 | 422% | 2.2µM*
Cc1sc2c(c1C)c(=O)nc1n2Cc2ccccc2-1 | . | 21 | . | 8 | . | .
NC(=O)[C@@H]1CCCN1Cc1nc(-c2cccs2)no1 | 6% | -14 | -21% | -3 | -11% | 18%
Cc1ccc(N/N=C/c2ccncc2)cc1 | . | 87* | . | 42* | . | .
Cc1ccc(OC(C)C(=O)NCC2(N3CCOCC3)CCCCC2)cc1C (stereo unspecified) | -24%[46.1 µM] | . | i | . | -5% | 16%[46.1 µM]
O=C(N/N=C\c1ccccc1OCc1ccccc1)c1ccco1 | -13% | 40* | . | 32* | . | -15%
Cc1cc2sc(NC(=O)c3ccco3)nc2cc1Cl | ? | 79* | i | 71* | -4% | ?
CC(OC(=O)c1ccc(NC(=O)CC#N)cc1)C(=O)NC(=O)NC1CCCCC1 (stereo unspecified) | -14% | 14 | -7% | -2 | -3% | -9%

Assay outcomes: PubChem, National Center for Advancing Translational Sciences (NCATS)
